In the supplement of paper PMC4723716:

test system: Plasmodium falciparum NF54 gametocytes; test: viability index relative to DMSO control (fraction); higher = less gametocyte killing; conditions: gametocyte stage: Stage I viability index; 12.5 µM; incubation time: 72 h
Outline: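 In 384-well plates, compound at 12.5 µM was incubated for 72 hr at 37°C under low oxygen with P. falciparum NF54 gametocytes of each stage (I–V) at 0.50% gametocytemia and 1.25% hematocrit in 40 µl of serum-containing medium. Staining used 5 µl of 5 µM MitoTracker Red CMXRos for 20 min, then 5 µl was moved into 40 µl of 500 nM dye in serum-free medium and imaged after 30 min. Dividing the gametocyte particle count by the plate mean of solvent-only wells gave the viability index.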

Structure (SMILES) | viability index
COc1cc2c(cc1OC)C1=NNC(=O)C1=NC(C)(C)C2 | 0.00884
O=C(Nc1ccc(CN2CCOCC2)cc1)c1ccc(-c2cc(Cl)ccc2Cl)o1 | 0.302
CC(NCc1ccccc1)c1cc(Cl)ccc1O (stereo unspecified) | 0.0221

same assay, conditions: gametocyte stage: Stage II viability index; 12.5 µM; incubation time: 72 h

Structure (SMILES) | viability index
CCOc1ccc(N2C(N)=NC(N)=NC2(C)C)cc1 | 0.909
COCCNC(=O)c1ccc(OC2CCN(Cc3ccc(F)c(F)c3)CC2)c(Cl)c1 | 0.812
CCOC(=O)c1cnc2c(C)cc(C)cc2c1Nc1ccc(OC)c(OC)c1 | 0.998
CN1CCN(c2ncnc3c2[nH]c2ccc(Cl)cc23)CC1 | 0.577
CCOC(=O)c1ccc2nc(-c3ccccc3)cc(O)c2c1 | 0.719
COc1ccc(-c2c(C)nn3c(N)c(C#N)cnc23)cc1OC | 0.00676
CCCCCn1c(=N)n(CC(O)COc2cccc(C)c2)c2ccccc21 (stereo unspecified) | 0.0949
Cc1cc(Nc2cccc(F)c2)nc(NCc2ccccc2)n1 | 0.436
Cc1ccc(-c2cc3c(nn2)-c2ccccc2C3=O)cc1 | 0.871
CCOC(=O)C1=C(c2ccccc2)N=c2sc(=Cc3cc(C)n(-c4ccc(F)cc4)c3C)c(=O)n2C1c1cccc(OC)c1OC (stereo unspecified) | 0.787
CC1CCN(Cc2ccc(NC(=O)c3cc4ccc5cccnc5c4[nH]3)cc2)CC1 | 0.505
COc1cc(SC)ccc1C(=O)N1CCCC(C)C1 (stereo unspecified) | 0.96
O=C(Nc1ccc(N2CCN(Cc3ccccc3)CC2)cc1)c1cccs1 | 0.866
CCN(Cc1ccccc1)C1CCN(Cc2cc(Br)ccc2O)CC1 | 0.132
c1ccc2c(NCCc3c[nH]c4ccccc34)c3ccccc3nc2c1 | 0.22
CN(C)c1ccc(-c2nc3cc(N)ccc3[nH]2)cc1 | 0.566
N=c1c2ccccc2nnn1-c1cccc(C(F)(F)F)c1 | 0.714
O=C(Nc1cccc(-c2nc3ccccc3[nH]2)c1)c1cccc(NC(=O)c2ccco2)c1 | 0.771
COc1ccc2nc(N)nc(C)c2c1 | 0.614

Structure (SMILES) | viability index
CCOC(=O)c1cn(CC)c2cc(N(C)CCc3ccc(OC)c(OC)c3)c(F)cc2c1=O | 0.723
N=c1n(CCN2CCCCC2)c2ccccc2n1CC(=O)c1ccc(Cl)c(Cl)c1 | 0.281
Fc1ccc2[nH]c3c(NCCCN4CCOCC4)ncnc3c2c1 | 0.564
COc1ccc(C2c3ccc4ccccc4c3Oc3ncn(CCCn4ccnc4)c(=N)c32)cc1OC (stereo unspecified) | 0.231
CCCCc1ccc(NS(=O)(=O)c2cc3c4c(c2)CCN4C(=O)CC3)cc1 | 0.982
COc1ccc(C(=O)Nc2nonc2-c2ccc(OC)c(OC)c2)cc1Cl | 0.401
Cc1ccc(CN2CCC(C(=O)Nc3ccc(-c4cc5ccccc5[nH]4)cc3)CC2)o1 | 0.313
COc1ccc(Br)cc1C1Nc2ccc3ccccc3c2C2=C1C(=O)CC(c1ccccc1)C2 (stereo unspecified) | 0.729
CCCCC(O)(c1ccc(Cl)cc1)C(CN1CCOCC1)c1ccc(Cl)cc1 (stereo unspecified) | 0.896
COc1ccc(N2CCN(C(CNC(=O)CC(C)(C)C)c3ccc4c(c3)OCO4)CC2)cc1 (stereo unspecified) | 0.928
Cc1sc(NC(=O)c2ccccc2)c(C(c2cccs2)N2CCN(c3ccccc3)CC2)c1C (stereo unspecified) | 0.74
O=C(Nc1nc(-c2ccccn2)cs1)c1ccccc1Br | 0.13
CN(C)CCCNc1c2ccccc2nc2ccccc12 | 0.0164
O=C(NCc1ccco1)C1CCN(S(=O)(=O)c2ccc(Cl)cc2)CC1 | 0.802
O=C(Nc1ccccc1O)c1ccc(-c2ccc(Cl)cc2Cl)o1 | 0.0976
O=C(NC1CCN(Cc2ccccc2)CC1)c1cc2nc(-c3ccc(Cl)s3)cc(C(F)(F)F)n2n1 | 0.366
COc1cc2c(cc1OC)C1=NNC(=O)C1=NC(C)(C)C2 | 0.0058
O=C(Nc1ccc(CN2CCOCC2)cc1)c1ccc(-c2cc(Cl)ccc2Cl)o1 | 0.64
CC(NCc1ccccc1)c1cc(Cl)ccc1O (stereo unspecified) | 0.121
